3 compounds from PubChem BioAssay (EPA / NIEHS) can be followed below.

Where a structure was tested more than once in an assay, its records may differ in their call. Calls of active or inactive are those of the source. How the source made its calls: active means hit-call score of the fitted dose curve at least 0.9, where 1 is the maximum; inactive means score below 0.9.

The nature of experiment [1]: ATG_GRE_CIS: Attagene CIS-FACTORIAL HepG2 Assay for human Glucocorticoid Response Elements (GRE) (AID 2282947). The note with it: HepG2 GRE cis-reporter, Attagene multiplex mRNA; actives raise or lower the signal. The procedure, abridged:
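Transiently transfected HepG2 cells carrying GRE cis-reporter units (endogenous TF activity) dosed 24 h; reporter mRNA quantified by RT-PCR, 6-FAM labelling, HpaI digestion and capillary electrophoresis. Bidirectional fit versus DMSO baseline.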

Experiment [2] is described as follows: ATG_ISRE_CIS: Attagene CIS-FACTORIAL HepG2 Assay for human Interferon Regulatory Factor 1 (IRF1) binding to an Interferon-Stimulated Response Element (ISRE) (AID 2282948). The note with it: HepG2 ISRE cis-reporter (Attagene), mRNA transcription readout; actives raise or lower the signal. The procedure, abridged: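 Transiently transfected HepG2 cells carrying cis-element reporter units, dosed 24 hours. Reporter mRNA quantified by RT-PCR, fluorescent primer extension, HpaI digestion and capillary electrophoresis. Bidirectional fitting relative to DMSO.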

Experiment [3] can be described thus: ATG_M_32_CIS: Attagene CIS-FACTORIAL HepG2 Assay for M32 Transcription Factor (Internal Marker) (AID 2282949).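 Further: background control marker of the multiplexed CIS panel rather than a real target.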 The note with it: HepG2 Attagene cis-factorial M32 reporter, mRNA; actives raise or lower the signal. The procedure, abridged: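 Fluorescent capillary electrophoresis peaks of HpaI-digested, FAM-labelled RT-PCR reporter products give the signal. Source: transiently transfected human liver HepG2 cells, 24 h after chemical dosing; bidirectional fitting against DMSO.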

Experiment [4] can be described thus: ATG_M_06_CIS: Attagene CIS-FACTORIAL HepG2 Assay for M06 Transcription Factor (Internal Marker) (AID 2282950). The note with it: HepG2 Attagene CIS-FACTORIAL M06 internal marker reporter; actives raise or lower the signal. The procedure, abridged:
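Internal background marker within multiplexed cis-reporter HepG2 system. Cells transiently transfected, dosed 24 h; reporter mRNA measured by RT-PCR, HpaI digestion and capillary electrophoresis. Bidirectional fit relative to DMSO.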

The target in experiment [5] is Hypoxia-inducible factor 1-alpha (Homo sapiens) (UniProt Q16665). In words: ATG_HIF1a_CIS: Attagene CIS-FACTORIAL HepG2 Assay for human Hypoxia Inducible Factor 1 (HIF1A) (AID 2282951). Conditions: HepG2 Attagene cis-factorial HIF1a reporter transcription; actives raise or lower the signal. The procedure, abridged: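 Cis-element reporter constructs were transiently transfected into HepG2 cells, which were treated for 24 h; reporter RNA was reverse-transcribed, amplified, labelled and resolved by capillary electrophoresis.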
Hypoxia-inducible factor 1-alpha (Homo sapiens), sequence (Q16665 whole entry, looked up): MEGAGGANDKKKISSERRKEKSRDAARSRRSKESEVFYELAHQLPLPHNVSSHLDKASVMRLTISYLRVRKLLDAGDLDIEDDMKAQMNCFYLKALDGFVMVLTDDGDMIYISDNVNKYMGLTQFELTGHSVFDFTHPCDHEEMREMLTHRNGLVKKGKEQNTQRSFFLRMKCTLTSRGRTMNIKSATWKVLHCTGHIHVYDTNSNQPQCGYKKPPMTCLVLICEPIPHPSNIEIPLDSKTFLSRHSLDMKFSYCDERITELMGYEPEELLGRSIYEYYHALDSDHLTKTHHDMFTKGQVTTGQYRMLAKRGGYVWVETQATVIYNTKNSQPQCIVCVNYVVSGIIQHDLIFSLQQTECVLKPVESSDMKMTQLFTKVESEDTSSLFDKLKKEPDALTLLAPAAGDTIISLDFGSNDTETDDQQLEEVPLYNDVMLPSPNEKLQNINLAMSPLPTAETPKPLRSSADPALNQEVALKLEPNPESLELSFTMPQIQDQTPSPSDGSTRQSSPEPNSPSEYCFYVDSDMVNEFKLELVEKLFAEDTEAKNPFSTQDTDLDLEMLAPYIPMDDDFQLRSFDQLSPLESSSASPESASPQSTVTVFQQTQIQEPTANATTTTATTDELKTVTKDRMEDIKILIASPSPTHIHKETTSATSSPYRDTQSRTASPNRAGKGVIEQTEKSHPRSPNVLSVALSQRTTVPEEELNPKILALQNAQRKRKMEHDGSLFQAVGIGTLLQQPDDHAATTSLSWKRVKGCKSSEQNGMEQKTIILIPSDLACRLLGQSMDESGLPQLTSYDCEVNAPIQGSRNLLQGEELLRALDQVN

The target of experiment [6] is Hepatocyte nuclear factor 6 (Homo sapiens) (UniProt Q9UBC0). Nature of the experiment: ATG_HNF6_CIS: Attagene CIS-FACTORIAL HepG2 Assay for human Hepatocyte Nuclear Factor 6 (HNF6) (AID 2282952). Conditions: HepG2 Attagene cis-factorial HNF6 reporter transcription; actives raise or lower the signal. The procedure, abridged: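 Reporter mRNA induction or loss in HepG2 after 24 h exposure; transient cis-MRTU transfection; fragments quantified by capillary electrophoresis; bidirectional analysis, DMSO as negative control.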
Hepatocyte nuclear factor 6 (Homo sapiens), sequence (Q9UBC0 whole entry, looked up, the tested form may be a part): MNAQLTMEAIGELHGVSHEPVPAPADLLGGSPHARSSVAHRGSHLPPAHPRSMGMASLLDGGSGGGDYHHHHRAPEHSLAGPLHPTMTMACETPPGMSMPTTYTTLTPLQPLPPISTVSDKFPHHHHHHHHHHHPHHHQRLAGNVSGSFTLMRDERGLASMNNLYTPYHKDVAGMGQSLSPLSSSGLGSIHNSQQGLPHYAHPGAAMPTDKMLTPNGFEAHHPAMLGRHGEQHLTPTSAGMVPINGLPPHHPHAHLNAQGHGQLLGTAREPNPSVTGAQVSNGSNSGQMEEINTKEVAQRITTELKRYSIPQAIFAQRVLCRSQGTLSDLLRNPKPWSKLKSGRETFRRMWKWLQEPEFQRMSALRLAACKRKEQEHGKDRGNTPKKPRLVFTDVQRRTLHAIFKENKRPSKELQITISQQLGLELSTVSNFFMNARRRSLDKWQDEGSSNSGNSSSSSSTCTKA

In experiment [7] the target is Heat shock factor protein 1 (Homo sapiens) (UniProt Q00613). In words: ATG_HSE_CIS: Attagene CIS-FACTORIAL HepG2 Assay for human Heat Shock Transcription Factor 1 (HSE) (AID 2282953). The note with it: HepG2 HSE cis-reporter, Attagene RNA transcription; actives raise or lower the signal. The procedure, abridged:
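HepG2 cells transfected with cis-promoter reporter units sensing endogenous transcription factor activity; reporter mRNA quantified 24 h post-dose by RT-PCR and capillary electrophoresis of 6-FAM-labelled products. Bidirectional fitting against DMSO.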

Experiment [8] is described as follows: ATG_MRE_CIS: Attagene CIS-FACTORIAL HepG2 Assay for human Metal Responsive Element (MRE) (AID 2282954). The note with it: HepG2 MRE cis-reporter transcription, Attagene multiplex; actives raise or lower the signal. The procedure, abridged: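 HepG2 cells transiently transfected with cis-element-driven reporter units; mRNA measured 24 h after dosing. Reporter transcripts quantified by RT-PCR, FAM labelling, HpaI digestion and capillary electrophoresis; bidirectional fit versus DMSO.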

A short description of experiment [9]: ATG_PBREM_CIS: Attagene CIS-FACTORIAL HepG2 Assay for human Phenobarbital-responsive Enhancer Module (PBREM) (AID 2282955). Conditions: HepG2 PBREM cis-reporter, Attagene multiplexed transcription; actives raise or lower the signal. The procedure, abridged: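 Multiplexed cis-reporter readout in human hepatoma HepG2 cells; PBREM-regulated transcript quantified after 24 h exposure by fluorescent RT-PCR fragment analysis. Signal changes up or down fitted relative to DMSO.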

Experiment [10] concerns the target Paired box protein Pax-6 (Homo sapiens) (UniProt P26367). In words: ATG_Pax6_CIS: Attagene CIS-FACTORIAL HepG2 Assay for human Paired Box 6 (PAX6) (AID 2282956). The note with it: HepG2 CIS-FACTORIAL PAX6 reporter transcription, RNA readout; actives raise or lower the signal. The procedure, abridged: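 HepG2 cells transiently transfected with cis-promoter-driven multiplexed reporter units sensing endogenous transcription factor activity; 24 h chemical exposure. Reporter mRNA quantified by RT-PCR, 6-FAM labelling, HpaI digestion and capillary electrophoresis; bidirectional fit versus DMSO baseline.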

Experiment [11] in a line: ATG_PXRE_CIS: Attagene CIS-FACTORIAL HepG2 Assay for human Pregnane X Receptor Element (PXRE) (AID 2282957). Conditions: HepG2 Attagene CIS-FACTORIAL PXRE reporter, mRNA; actives raise or lower the signal. The procedure, abridged:
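Transiently transfected HepG2 cells were dosed and incubated for 24 h. RNA was then isolated, DNase-treated, reverse-transcribed and reporter sequences amplified. Labeled, HpaI-digested fragments were quantified by capillary electrophoresis against DMSO.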

Experiment [12] is described as follows: ATG_PPRE_CIS: Attagene CIS-FACTORIAL HepG2 Assay for human Peroxisome Proliferator-activated Response Element (PPRE) (AID 2282958). The note with it: HepG2 PPRE cis-element reporter, Attagene transcription factor profiling; actives raise or lower the signal. The procedure, abridged:
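DMSO served as negative control and baseline for bidirectional curve fitting. Signal came from PPRE-regulated reporter mRNA in HepG2 cells, measured 24 h post-dosing by RT-PCR, 6-FAM primer extension and capillary electrophoresis.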

A short description of experiment [13]: ATG_RORE_CIS: Attagene CIS-FACTORIAL HepG2 Assay for human RAR-related Orphan Receptor Element (RORE) (AID 2282959). The note with it: HepG2 Attagene cis-factorial RORE reporter, mRNA; actives raise or lower the signal. The procedure, abridged: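 Transfect HepG2 with MRTUs; treat 24 h; extract RNA; RT with oligo(dT); PCR with reporter-specific primers; 6-FAM primer extension; HpaI digest 2 h at 37 C; capillary electrophoresis. Fit vs DMSO, bidirectional.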

A short description of experiment [14]: ATG_Sox_CIS: Attagene CIS-FACTORIAL HepG2 Assay for human SRY-box transcription factor (SOX) (AID 2282960). Conditions: HepG2 Attagene cis-factorial SOX reporter, mRNA; actives raise or lower the signal. The procedure, abridged:
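Fluorescence-labelled cDNA fragments from reporter transcripts, sized by CE, give the signal. Cells: HepG2, transiently transfected with cis-regulated reporter units. Exposure 24 h; DMSO negative control; bidirectional curve fitting.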

For experiment [15], the target named is Transcription factor Sp1 (Homo sapiens) (UniProt P08047). Nature of the experiment: ATG_Sp1_CIS: Attagene CIS-FACTORIAL HepG2 Assay for human Specificity Protein 1 (Sp1) (AID 2282961). The note with it: HepG2 Sp1 cis-reporter transcription, actives raise or lower the signal. The procedure, abridged:
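Chemicals are dosed onto HepG2 cells transfected with multiple cis-promoter reporter constructs, and after 24 h reporter RNA is reverse-transcribed, PCR-amplified and resolved by capillary electrophoresis for fluorescence quantitation; activity is scored up or down against DMSO.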

Experiment [16] can be described thus: ATG_SREBP_CIS: Attagene CIS-FACTORIAL HepG2 Assay for human Sterol Regulatory Element Binding (SREBP) (AID 2282962). The note with it: HepG2 Attagene cis-factorial SREBP reporter, mRNA; actives raise or lower the signal. The procedure, abridged: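 HepG2 cells transiently transfected with multiplexed cis-promoter reporter units sensing endogenous transcription factors; reporter mRNA measured 24 h after dosing by RT-PCR, 6-FAM labeling, HpaI digestion and capillary electrophoresis. Bidirectional fit versus DMSO.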

Experiment [17] concerns the target Signal transducer and activator of transcription 3 (Homo sapiens) (UniProt P40763). Nature of the experiment: ATG_STAT3_CIS: Attagene CIS-FACTORIAL HepG2 Assay for human Signal Transducer and Activator of Transcription 3 (STAT3) (AID 2282963). Conditions: HepG2, Attagene cis-factorial STAT3 reporter transcription; actives raise or lower the signal. The procedure, abridged: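 HepG2 cells transiently transfected with multiple cis-element-driven reporter units report endogenous transcription factor activity. After 24 h compound exposure, reporter mRNA is measured by RT-PCR, 6-FAM labelling, HpaI digestion and capillary electrophoresis. Fitted bidirectionally versus DMSO.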

Experiment [18] can be described thus: ATG_TCF_b_cat_CIS: Attagene CIS-FACTORIAL HepG2 Assay for human T-Cell-Factor with beta-catenin (TCF/b-cat) (AID 2282965). Conditions: HepG2 TCF/beta-catenin cis-reporter transcription, actives raise or lower the signal. The procedure, abridged: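 HepG2 cells transiently transfected with cis-promoter-driven multiplexed reporter units; reporter mRNA measured 24 h after dosing by RT-PCR, FAM labelling, HpaI digestion and capillary electrophoresis. Bidirectional fitting relative to DMSO baseline.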

A short description of experiment [19]: ATG_TAL_CIS: Attagene CIS-FACTORIAL HepG2 Assay for human TAL Basal Promoter (AID 2282966).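 Further: background control endpoint measuring basal TAL promoter reporter mRNA not a specific factor.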 The note with it: HepG2 Attagene cis-factorial TAL promoter reporter; actives raise or lower the signal. The procedure, abridged: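 Readout: reporter mRNA, fluorescence by CE. System: HepG2, transient multi-reporter transfection, endogenous TF activity. Exposure: 24 h. Analysis: bidirectional, DMSO-normalized; background control.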

Signal transducer and activator of transcription 3 (Homo sapiens), sequence (P40763 whole entry, looked up): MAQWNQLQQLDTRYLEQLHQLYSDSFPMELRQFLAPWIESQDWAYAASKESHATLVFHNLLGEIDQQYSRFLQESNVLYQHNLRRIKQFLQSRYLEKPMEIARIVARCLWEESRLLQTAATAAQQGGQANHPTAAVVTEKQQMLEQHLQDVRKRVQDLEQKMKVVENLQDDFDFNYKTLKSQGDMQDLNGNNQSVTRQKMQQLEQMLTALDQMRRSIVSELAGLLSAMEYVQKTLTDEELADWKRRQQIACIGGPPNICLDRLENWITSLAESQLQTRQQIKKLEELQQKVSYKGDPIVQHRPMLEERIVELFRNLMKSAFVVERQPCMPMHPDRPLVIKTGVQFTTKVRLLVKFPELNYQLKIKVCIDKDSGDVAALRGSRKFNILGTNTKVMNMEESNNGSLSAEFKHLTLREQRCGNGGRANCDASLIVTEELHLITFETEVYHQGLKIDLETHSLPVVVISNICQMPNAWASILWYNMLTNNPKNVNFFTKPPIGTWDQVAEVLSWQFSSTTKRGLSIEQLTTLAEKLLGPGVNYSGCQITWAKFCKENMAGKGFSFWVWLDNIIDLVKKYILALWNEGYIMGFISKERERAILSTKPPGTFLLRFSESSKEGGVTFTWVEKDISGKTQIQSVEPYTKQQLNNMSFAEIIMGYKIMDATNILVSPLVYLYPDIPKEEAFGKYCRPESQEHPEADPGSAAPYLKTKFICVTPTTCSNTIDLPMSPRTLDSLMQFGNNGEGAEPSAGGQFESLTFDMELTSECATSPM
Paired box protein Pax-6 (Homo sapiens), sequence (P26367 whole entry, looked up): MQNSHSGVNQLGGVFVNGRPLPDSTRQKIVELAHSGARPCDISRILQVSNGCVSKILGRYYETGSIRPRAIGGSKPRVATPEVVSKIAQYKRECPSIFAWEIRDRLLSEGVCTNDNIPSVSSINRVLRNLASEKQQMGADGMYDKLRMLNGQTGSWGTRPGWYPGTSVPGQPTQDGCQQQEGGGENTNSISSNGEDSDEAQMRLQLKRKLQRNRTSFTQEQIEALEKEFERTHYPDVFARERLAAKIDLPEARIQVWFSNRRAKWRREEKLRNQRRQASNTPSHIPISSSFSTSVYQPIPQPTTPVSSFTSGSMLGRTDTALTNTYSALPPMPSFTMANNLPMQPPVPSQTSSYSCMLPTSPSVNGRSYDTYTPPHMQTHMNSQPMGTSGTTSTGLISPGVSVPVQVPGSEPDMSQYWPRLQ
Transcription factor Sp1 (Homo sapiens), sequence (P08047 whole entry, looked up): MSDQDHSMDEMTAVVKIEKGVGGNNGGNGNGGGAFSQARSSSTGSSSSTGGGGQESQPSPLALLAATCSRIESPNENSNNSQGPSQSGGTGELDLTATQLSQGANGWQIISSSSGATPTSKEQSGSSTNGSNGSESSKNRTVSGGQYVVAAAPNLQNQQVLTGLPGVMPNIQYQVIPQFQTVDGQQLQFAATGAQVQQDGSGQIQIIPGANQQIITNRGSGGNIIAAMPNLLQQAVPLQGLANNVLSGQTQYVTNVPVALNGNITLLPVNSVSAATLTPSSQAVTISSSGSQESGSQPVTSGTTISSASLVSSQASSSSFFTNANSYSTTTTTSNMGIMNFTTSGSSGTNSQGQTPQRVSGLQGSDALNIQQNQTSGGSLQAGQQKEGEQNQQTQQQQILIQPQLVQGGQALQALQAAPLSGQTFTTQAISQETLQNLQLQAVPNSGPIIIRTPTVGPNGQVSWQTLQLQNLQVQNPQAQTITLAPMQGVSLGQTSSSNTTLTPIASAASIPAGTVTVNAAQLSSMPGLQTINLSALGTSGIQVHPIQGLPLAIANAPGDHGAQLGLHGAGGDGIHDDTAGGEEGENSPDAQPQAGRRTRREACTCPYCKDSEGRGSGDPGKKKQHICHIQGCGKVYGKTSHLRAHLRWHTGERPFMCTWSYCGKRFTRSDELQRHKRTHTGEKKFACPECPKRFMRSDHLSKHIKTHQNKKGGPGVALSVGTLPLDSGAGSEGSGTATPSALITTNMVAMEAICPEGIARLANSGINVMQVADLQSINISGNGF
Heat shock factor protein 1 (Homo sapiens), sequence (Q00613 whole entry, looked up): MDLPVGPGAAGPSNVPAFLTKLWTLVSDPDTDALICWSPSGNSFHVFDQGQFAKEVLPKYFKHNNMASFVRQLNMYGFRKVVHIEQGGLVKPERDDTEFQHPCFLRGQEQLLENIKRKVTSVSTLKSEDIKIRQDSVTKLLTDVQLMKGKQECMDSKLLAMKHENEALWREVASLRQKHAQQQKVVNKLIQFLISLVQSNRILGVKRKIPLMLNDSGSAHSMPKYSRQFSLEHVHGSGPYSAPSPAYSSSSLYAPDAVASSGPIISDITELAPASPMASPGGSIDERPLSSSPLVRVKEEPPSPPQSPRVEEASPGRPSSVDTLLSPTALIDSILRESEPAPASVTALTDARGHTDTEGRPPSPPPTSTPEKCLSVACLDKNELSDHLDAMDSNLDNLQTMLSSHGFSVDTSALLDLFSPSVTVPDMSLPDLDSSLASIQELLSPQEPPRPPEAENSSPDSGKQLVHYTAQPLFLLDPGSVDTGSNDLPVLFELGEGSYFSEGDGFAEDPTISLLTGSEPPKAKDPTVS

In the case of `CCCc1ccccc1`, the compound was called inactive in experiment [1], in experiment [2], in [3], in [4], in experiment [6] and in experiment [7]. The compound was classed as inactive in [8], in [9], in experiment [10], in experiment [11], in experiment [12] and in experiment [13]. Further, the compound was called inactive in experiment [14], in experiment [15], in [16], in experiment [17], in experiment [18] and in experiment [19]. The AC50 in [5] was 60.7 µM (active).

With `Cc1nccn1-c1ccc(Sc2cccc(C3(C(N)=O)CCOCC3)c2)cc1`, the AC50 was 5.85 µM (active) in experiment [1]; 7.26 µM (active) in experiment [2]; 7.22 µM (active) in [6]; 6.89 µM (active) in experiment [8]; 3.41 µM (active) in experiment [9]; 5.29 µM (active) in experiment [13]. In addition, the AC50 in experiment [15] was 2.31 µM (active); in experiment [16] it was 2.08 µM (active); in [18], 6.41 µM (active); in experiment [19], 6.43 µM (active). Besides, the outcome in experiment [3], in [4], in experiment [5], in experiment [7], in [11] and in [14] was inactive. Besides, the call in [17] was inactive.

Regarding `c1ccc2c(c1)-c1cccc3c1c-2cc1ccccc13`, the result in experiment [1], in experiment [2], in [3], in [4], in experiment [5] and in experiment [8] was inactive. Besides, the result in experiment [9], in [10], in [11], in [12], in [13] and in experiment [14] was inactive. For the same compound, the result in [15], in experiment [16], in experiment [17], in experiment [18] and in experiment [19] was inactive. The half-maximal activity concentration (AC50) was 4.67 µM (active) in [5] and 2.26 µM (active) in [12].
